According to PubChem BioAssay (EPA / NIEHS):
Inconclusive results are not listed. The source made the active and inactive calls. How the source made its calls, unless noted: active means hit-call score of the fitted dose curve at least 0.9, where 1 is the maximum; inconclusive means response in the unintended direction; inactive means score below 0.9.

Read-out: Thyroid Hormone Responsive (THRSP), THRSP (gene 7069)
Assay: LTEA_HepaRG_THRSP: Life Technologies and Expression Analysis (LTEA) Assay for Thyroid Hormone Responsive (THRSP) using HepaRG (AID 2283536; active means hit-call score of the fitted dose curve at least 0.9, where 1 is the maximum; inactive means score below 0.9)
Conditions: mRNA level, 48 h; actives raise or lower the signal
Method in brief: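 Cell model: human HepaRG, approx. 100,000 cells/well, 0.5% DMSO vehicle. Exposure lasts 48 h; phenobarbital 1 mM serves as induction positive control. Gene expression is measured by qRT-PCR against three endogenous control genes.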

SMILES	outcome	AC50
Nc1ccc(C(=O)O)cc1	inactive	
Cc1ccc([N+](=O)[O-])cc1N		13.3 µM (active)
C1CNCCN1	inactive	

Read-out: Cellular tumor antigen p53 (Homo sapiens) (UniProt P04637)
Assay: LTEA_HepaRG_TP53: Life Technologies and Expression Analysis (LTEA) Assay for Tumor Protein P53 (TP53) using HepaRG (AID 2283537; active means hit-call score of the fitted dose curve at least 0.9, where 1 is the maximum; inactive means score below 0.9)
Conditions: mRNA level, 48 h; actives raise or lower the signal
Method in brief: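 Gain or loss of TP53 mRNA signal is scored relative to 0.5% DMSO after 48 h chemical treatment of HepaRG liver cells, tested in duplicate at eight half-log concentrations up to 100 uM.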

SMILES	outcome
Nc1ccc(C(=O)O)cc1	inactive
Cc1ccc([N+](=O)[O-])cc1N	inactive
C1CNCCN1	inactive

Read-out: UDP glucuronosyltransferase (UGT1A1), UGT1A1 (gene 54658)
Assay: LTEA_HepaRG_UGT1A1: Life Technologies and Expression Analysis (LTEA) Assay for UDP glucuronosyltransferase (UGT1A1) using HepaRG (AID 2283538; active means hit-call score of the fitted dose curve at least 0.9, where 1 is the maximum; inactive means score below 0.9)
Conditions: mRNA level, 48 h; actives raise or lower the signal
Method in brief: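 mRNA induction or loss of UGT1A1, by TaqMan qRT-PCR, in duplicate HepaRG wells after 48 h exposure to half-log dilutions topping at 100 uM; DMSO (0.5%) served as baseline.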

SMILES	outcome	AC50
Nc1ccc(C(=O)O)cc1	inactive	
Cc1ccc([N+](=O)[O-])cc1N		50 µM (active)
C1CNCCN1	inactive	

Read-out: UDP glucuronosyltransferase (UGT1A6), UGT1A6 (gene 54578)
Assay: LTEA_HepaRG_UGT1A6: Life Technologies and Expression Analysis (LTEA) Assay for UDP glucuronosyltransferase (UGT1A6) using HepaRG (AID 2283539; active means hit-call score of the fitted dose curve at least 0.9, where 1 is the maximum; inactive means score below 0.9)
Conditions: mRNA level, 48 h; actives raise or lower the signal
Method in brief: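 Endpoint is UGT1A6 transcript induction or loss in a human liver cell line, quantified by TaqMan qRT-PCR 48 h after dosing. Concentrations ran from 100 uM downward in half-log steps in 0.5% DMSO; activity was fitted in both directions versus vehicle.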

SMILES	outcome
Nc1ccc(C(=O)O)cc1	inactive
Cc1ccc([N+](=O)[O-])cc1N	inactive
C1CNCCN1	inactive

Read-out: X-box binding protein 1 (XBP1), XBP1 (gene 7494)
Assay: LTEA_HepaRG_XBP1: Life Technologies and Expression Analysis (LTEA) Assay for X-box binding protein 1 (XBP1) using HepaRG (AID 2283540; active means hit-call score of the fitted dose curve at least 0.9, where 1 is the maximum; inactive means score below 0.9)
Conditions: mRNA level, 48 h; actives raise or lower the signal
Method in brief: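 Human HepaRG monolayers receive test chemical for 48 h across an eight-point half-log series starting at 100 uM. XBP1 mRNA gain or loss is scored against DMSO by qRT-PCR.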

SMILES	outcome
Nc1ccc(C(=O)O)cc1	inactive
Cc1ccc([N+](=O)[O-])cc1N	inactive
C1CNCCN1	inactive

Read-out: not listed separately
Assay: LTEA_HepaRG_LDH_cytotoxicity: Cytotoxicity Assessment in the Life Technologies and Expression Analysis (LTEA) Assay (AID 2283563)
Conditions: not given
Description: LTEA_HepaRG is a cell based, multiplexed-readout assay that uses HepaRG, a human liver cell line, with measurements taken at 48 hours after chemical dosing on a 96-well plate.LTEA_HepaRG_LDH_cytotoxicity is one of 102 assay component(s) measured in the LTEA HepaRG cell culture assay. It is a marker of cell viability / cytotoxicity.Data from the assay component LTEA_HepaRG_LDH_cytotoxicity was analyzed into 1 endpoint. This assay endpoint, LTEA_HepaRG_LDH_cytotoxicity, was analyzed in the positive fitting direction relative to DMSO as the negative control and baseline of activity. Using a type of inducible reporter, measures of mRNA induction for loss-of-signal activity can be used to understand cell death. To generalize the intended target to other relatable targets, this assay endpoint is annotated to the cell cycle intended target family, where the subfamily is proliferation.
A total of 1060 chemcials from the ToxCast library were tested in eight-point concentration-response experiments. Cell culture and cytotoxicity assays were conducted at Thermo Fisher Scientific's Custom Services facility (Madison, WI). A single lot of human HepaRG cells (Thermo Fisher Scientific, Frederick, MD) was used for the cell culture experiments. 96-well format collagen type I coated plates of human HepaRG cells were prepared using established methods. Briefly, cryopreserved HepaRG cells were thawed, plated at a density of approximately 100,000 cells/well in HepaRG Thaw, Plate, and General Purpose media (HPRG770, Thermo Fisher Scientific), and incubated for 48 hours. […] Fluidigm's 96.96 Dynamic ArrayTM (Fluidigm, Amsterdam, the Netherlands) technology was used for gene expression analyses by quantitative reverse transcription polymerase chain reaction (qRT-PCR, performed by Quintiles/Expression Analysis, Durham, NC)89. […]

SMILES	outcome
Nc1ccc(C(=O)O)cc1	inactive
Cc1ccc([N+](=O)[O-])cc1N	inactive
C1CNCCN1	inactive

Test system: not listed separately
Assay: ATG_XTT_Cytotoxicity: Cytotoxicity Assessment in the Attagene TRANS-FACTORIAL HepG2 Assay (AID 2283584);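 on AC50: XTT signal for cell number as viability in transfected HepG2 cells; cells exposed to compound for 24 h before reading; active means loss of viability signal versus DMSO baseline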
Conditions: not given
Method in brief: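 Transfect HepG2 with GAL4-UAS reporter units, dose compound, incubate 24 h, then measure viable cell number by XTT. Fit concentration response against DMSO baseline.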

SMILES	outcome	AC50
CC(C)CCOCc1ccccc1	inactive	
CCCCCCCCCC[N+](C)(CCCCCCCCCC)CCC[Si](OC)(OC)OC		43.9 µM (active)
C=CCCCCCCCCC=O	inactive	
CCNc1nc(NC(C)(C)C)nc(OC)n1	inactive	
C=CCOC(=O)c1ccc(C(=O)OCC=C)c(C(=O)OCC=C)c1	inactive	
CC(C)(CO)C(O)C(=O)NCCCO (stereo unspecified)	inactive	
CCC(C)c1ccccc1 (stereo unspecified)	inactive	
Nc1ccc(C(=O)O)cc1	inactive	
O=C(O)CCC(=O)O	inactive	
c1ccc(-c2nc3ccccc3[nH]2)cc1	inactive	
C=CC(=O)NCOCCCC	inactive	
[Cl][Eu]([Cl])[Cl]	inactive	
CC1CCC(C(C)(C)S)C(=O)C1 (stereo unspecified)	inactive	
Cc1c(Cl)cccc1Cl	inactive	
COC(=O)c1ccc(C(=O)OC)c(C(=O)OC)c1	inactive	
CCCCCC1=CCCC1=O	inactive	
c1ccc2sc(SSN3CCOCC3)nc2c1	inactive	
CCCCCCCCCCCC(=O)N(C)CC(=O)O	inactive	
Cc1ccc([N+](=O)[O-])cc1N	inactive	
CCOB(OCC)OCC	inactive	

SMILES	outcome	AC50
COC(=O)C=Cc1ccccc1	inactive	
CCc1cccc(C)c1N(C(=O)CS(=O)(=O)O)C(C)COC (stereo unspecified)	inactive	
Cc1ccc2c(c1)CCCN2	inactive	
CCOC(=O)C1=NN(c2ccc(Cl)cc2Cl)C(C)(C(=O)OCC)C1 (stereo unspecified)	inactive	
O=C(Oc1ccccc1)c1ccccc1O	inactive	
C1CNCCN1	inactive	
Nc1ccc(Cl)c(N)c1	inactive	
CCc1cccc(CC)c1	inactive	
C=CC(C)(O)CC/C=C(\C)CC (stereo unspecified)	inactive	
CCOC(=O)[C@H](O)[C@@H](O)C(=O)OCC	inactive	
Nc1cccc(N)n1	inactive	
Cn1cccc1	inactive	
CCC(=O)C1CC(C(C)C)CC=C1C (stereo unspecified)	inactive	
CC(C)=NNC(N)=S	inactive	
CCC1(C)C(=O)N(Cl)C(=O)N1Cl (stereo unspecified)	inactive	
CCCCCCCCCCCCCc1ccccc1	inactive	
COc1nccnc1CC(C)C	inactive	
CC1=CP(=O)(c2ccccc2)CC1 (stereo unspecified)	inactive	
CC1=CC=C(C(C)C)CC1	inactive	
O=C1CCCCC1C1CCCCC1 (stereo unspecified)	inactive	

Biological target: Cellular tumor antigen p53 (Homo sapiens) (UniProt P04637)
Sequence (P04637 whole entry, looked up): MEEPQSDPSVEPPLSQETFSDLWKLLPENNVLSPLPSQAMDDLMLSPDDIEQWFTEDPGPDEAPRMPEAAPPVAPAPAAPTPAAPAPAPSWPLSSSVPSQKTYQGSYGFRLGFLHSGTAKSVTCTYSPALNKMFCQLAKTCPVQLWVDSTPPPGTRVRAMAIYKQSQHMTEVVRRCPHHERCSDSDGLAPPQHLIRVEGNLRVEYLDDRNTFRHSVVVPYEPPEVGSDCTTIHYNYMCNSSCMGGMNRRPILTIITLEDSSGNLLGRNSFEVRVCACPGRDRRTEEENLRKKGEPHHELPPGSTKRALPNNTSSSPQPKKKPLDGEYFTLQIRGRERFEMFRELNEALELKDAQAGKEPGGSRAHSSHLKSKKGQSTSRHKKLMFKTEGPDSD
Assay: TOX21_p53_BLA_p2_ratio: Tox21 HCT-116 p53 Agonism Beta-lactamase Assay, Ratio, Phase 2 (AID 2283592)
Conditions: not given
Method in brief: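 Cleaved-to-uncleaved substrate ratio (460 vs 530 nm) measured in HCT116 cells with an inducible beta-lactamase reporter linked to p53 activity. Compounds incubated 16 h at 37C before 2 h room-temperature CCF4-AM loading.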

SMILES	outcome
Nc1ccc(C(=O)O)cc1	inactive
Cc1ccc([N+](=O)[O-])cc1N	inactive
C1CNCCN1	inactive
